Data: PubChem BioAssay AID652054 (National Center for Advancing Translational Sciences (NCATS), 2013)
Among all 360,000 compounds or so, about 9,100 (2.5%) were called active. About 4% were inconclusive and are not listed. What follows is part of a selection rich in actives, with near analogues and random picks from the rest. A number with no mark means an inactive call. Rule as the data show it: active = max response below about -50%; inconclusive = no clear call, values can overlap the other calls; inactive = above that.
% is scaled to controls: 0 for no effect and ±100 for the full control effect.

What follows are compounds tested against D(3) dopamine receptor (Homo sapiens) (UniProt P35462) (assay: qHTS of D3 Dopamine Receptor Antagonist: qHTS). Settings: D3R cells, DiscoveRx beta-arrestin luminescence, antagonist mode; hits give low values.
Sequence of D(3) dopamine receptor (Homo sapiens) (P35462 whole entry, looked up): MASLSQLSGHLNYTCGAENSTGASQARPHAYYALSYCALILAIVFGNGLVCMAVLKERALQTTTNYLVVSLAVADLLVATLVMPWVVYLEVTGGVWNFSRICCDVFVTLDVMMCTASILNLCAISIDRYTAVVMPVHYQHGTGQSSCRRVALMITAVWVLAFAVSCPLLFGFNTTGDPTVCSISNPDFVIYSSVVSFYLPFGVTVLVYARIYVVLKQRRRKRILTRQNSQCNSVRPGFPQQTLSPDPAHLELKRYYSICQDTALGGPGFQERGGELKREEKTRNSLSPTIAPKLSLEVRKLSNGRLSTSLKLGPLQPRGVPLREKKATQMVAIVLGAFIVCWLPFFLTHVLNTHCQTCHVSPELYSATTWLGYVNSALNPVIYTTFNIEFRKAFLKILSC
Method in brief: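 Cells expressing the human receptor were seeded at 1500 cells/well, incubated overnight at 37 degrees C in 5% CO2, then exposed to library compounds with dopamine controls for 90 minutes at 37 degrees C before luminescent detection.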
`CC(C)(C)OC(=O)N1CCN(C(=O)c2[nH]c(C(F)(F)F)nc2-c2ccccc2)CC1` was tested, and the max response, negative = inhibition was 11.8%. With `Cc1cc(C)n(-c2ccc(Cl)c(C(=O)O)n2)n1` the max response, negative = inhibition was -86.2% (active). `Cc1ccc(CNC(=O)Nc2nnc([C@H]3C[C@H](O)[C@@H](CO)O3)s2)cc1` showed a max response, negative = inhibition of 10.5%. `CCCNC(=O)C1(C)CCN(C(=O)c2ccc(F)cc2Cl)C1` (stereo not given) gave a max response, negative = inhibition of 1.43%. With `CC1(C(=O)NS(=O)(=O)c2ccccc2)CCN1C(=O)C1CCCCC1` (stereo not given) the max response, negative = inhibition was -29.5%. `CC(=O)Nc1cccc(-c2cc3nc(NCc4cccnc4)n(C)c(=O)c3s2)c1` showed a max response, negative = inhibition of 17.6%. `CCCNC(=O)C1(C)CCCN(C(=O)c2cccc(OC(C)=O)c2C)C1` (stereo not given) gave a max response, negative = inhibition of 9.36%. `CC(=O)Nc1cccc(-c2cc(NC=O)c3ncc(-c4ccc(F)c(Cl)c4)n3c2)c1` was tested, and the max response, negative = inhibition was 58.6%. `O=C(N[C@H]1CC[C@H](CC(=O)N2CCCCC2)O[C@@H]1CO)c1cccc(F)c1` gave a max response, negative = inhibition of 1.98%. `CC(=O)c1c(C)[nH]c(C(=O)NCc2ccc(C)cc2)c1C` showed a max response, negative = inhibition of -6.75%. With `CCCCNC(=O)C[C@@H]1C[C@@]2(C(=O)OCC)CCC=C2N(Cc2cccc3ccccc23)C1=O` the max response, negative = inhibition was 0%. Work on `CCCC(=O)N1CCC1(C)C(=O)Nc1ccc(-n2cncn2)cc1` (stereo not given) yielded a max response, negative = inhibition of -18.5%. `CC(CNc1ccc([N+](=O)[O-])cc1)NC(=O)c1ccccc1Br` (stereo not given) gave a max response, negative = inhibition of 3.2%. With `CC(=O)Nc1ccc(Nc2c([N+](=O)[O-])cc(S(C)(=O)=O)cc2[N+](=O)[O-])cc1` the max response, negative = inhibition was -15.9%. `COc1ccc(C(=O)NCC[N+](C)(C)C)cc1` showed a max response, negative = inhibition of 7.47%. For `COc1ccc(C2CC(=O)NC(=O)C2)cc1`, the max response, negative = inhibition was -22.1%. In the case of `Cc1nnc(OCC(=O)NCCC2=CCCCC2)c2ccccc12`, the max response, negative = inhibition is reported as -80.1% (active). With `CC1CC2=C(CC1/C=N/NC(N)=S)C(C)(C)CCC2` (stereo not given) the max response, negative = inhibition was -76.3% (active). With `O=C(N/N=C/c1ccc(Cl)cc1)c1nc2ccc([N+](=O)[O-])cc2c(=O)[nH]1` the max response, negative = inhibition was 9.98%. `CCOC(=O)[C@]12CCCC=C1N(CCC1=CCCCC1)C(=O)[C@H](CC(=O)N1CCSCC1)C2` was tested, and the max response, negative = inhibition was 21.2%. With `CCOC(=O)N1CCN(S(=O)(=O)c2ccc(C(=O)Nc3ccc(F)cc3F)cc2)CC1` the max response, negative = inhibition was -76.7% (active). Compound `COCCNc1nc(N)c([N+](=O)[O-])c(N2CCCCCC2)n1` has a max response, negative = inhibition of 16.7%. Work on `Cc1cccc(NC(=O)c2cc(S(=O)(=O)N3CCC4(CC3)OCCO4)ccc2F)c1` yielded a max response, negative = inhibition of -11.3%. For `O=C(C[C@H]1CC[C@@H](NC(=O)c2ccncc2)[C@@H](CO)O1)NCC1CC1`, the max response, negative = inhibition was 12.2%. `Cn1cnc(S(=O)(=O)N2C[C@@H](O)COC[C@@H]3O[C@H](CC(=O)NC4CCC4)CC[C@H]32)c1` gave a max response, negative = inhibition of 17.2%. `COc1ccc(-c2ccc(CN3C(CC(C)C)C(=O)N(Cc4cn(CC5CCCCC5)nn4)CCS3(=O)=O)cc2)cn1` (stereo not given) gave a max response, negative = inhibition of 0.993%. `CC(=O)Nc1cccc(Nc2ccc(C#N)cc2)c1` was tested, and the max response, negative = inhibition was 1.07%. For `CCOC(=O)[C@]12CCC=C1N(Cc1ccco1)C(=O)[C@H](CC(=O)N1CCSCC1)C2`, the max response, negative = inhibition was 2.85%. In the case of `CC(C)N=C1CCCC1C(=S)SSC(=S)C1CCCC1=NC(C)C` (stereo not given), the max response, negative = inhibition is reported as -68.8% (active). For `CCN(CC)CCCNC(=O)c1cc2c(=O)[nH]c3ccc(C)cc3c2s1`, the max response, negative = inhibition was -89.2% (active).
